# Results: PubChem BioAssay
# Target: Focal adhesion kinase 1 (Homo sapiens) (UniProt Q05397)
# Test: small-molecule microarray binders of FAK, primary screen, biochemical, 635/667 nm fluorescence, BSA, DTT (AID 1130);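 also: composite of spot emission at 667 nm and signal to noise over triplicate slides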
# Details: PTK2 binding, 635 nm fluorescence, higher = more signal
# Chain of Focal adhesion kinase 1 (Homo sapiens) (Q05397 whole entry, looked up): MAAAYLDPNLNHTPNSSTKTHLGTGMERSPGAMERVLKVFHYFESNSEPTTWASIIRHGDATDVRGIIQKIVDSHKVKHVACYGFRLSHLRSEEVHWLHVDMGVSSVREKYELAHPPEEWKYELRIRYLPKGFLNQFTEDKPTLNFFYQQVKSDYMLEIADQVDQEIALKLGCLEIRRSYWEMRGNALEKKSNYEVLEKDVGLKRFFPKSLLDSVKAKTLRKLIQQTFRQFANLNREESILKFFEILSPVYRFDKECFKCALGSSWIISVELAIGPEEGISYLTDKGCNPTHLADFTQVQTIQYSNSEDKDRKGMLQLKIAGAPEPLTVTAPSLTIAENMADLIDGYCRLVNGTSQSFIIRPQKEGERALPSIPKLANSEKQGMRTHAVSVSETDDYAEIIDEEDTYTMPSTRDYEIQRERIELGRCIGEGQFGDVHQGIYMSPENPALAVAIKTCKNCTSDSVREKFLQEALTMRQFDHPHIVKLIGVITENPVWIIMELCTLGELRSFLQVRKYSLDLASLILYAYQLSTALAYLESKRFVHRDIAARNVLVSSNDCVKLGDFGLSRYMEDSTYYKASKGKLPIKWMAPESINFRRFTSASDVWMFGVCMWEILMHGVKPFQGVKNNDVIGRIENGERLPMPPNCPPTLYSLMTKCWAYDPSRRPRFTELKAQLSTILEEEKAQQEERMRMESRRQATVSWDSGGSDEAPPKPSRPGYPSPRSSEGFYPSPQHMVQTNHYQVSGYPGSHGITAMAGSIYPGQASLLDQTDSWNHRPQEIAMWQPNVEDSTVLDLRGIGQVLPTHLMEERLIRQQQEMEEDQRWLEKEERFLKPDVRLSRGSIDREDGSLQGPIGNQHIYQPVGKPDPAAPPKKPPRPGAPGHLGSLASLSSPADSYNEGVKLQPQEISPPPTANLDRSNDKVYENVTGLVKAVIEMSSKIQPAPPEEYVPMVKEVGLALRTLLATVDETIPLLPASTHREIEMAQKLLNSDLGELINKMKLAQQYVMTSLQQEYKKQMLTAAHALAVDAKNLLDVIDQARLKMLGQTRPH
row,Compound,composite z-score
1,COC(=O)[C@@]1(Cc2ccc(OC)cc2)[C@H]2c3cc(C(=O)N4CCCC4)n(Cc4nc5ccccc5[nH]4)c3C[C@H]2CN1C(=O)c1ccccc1,1.64
2,COc1ccc(NC(=O)O[C@H]2[C@H](OC(=O)c3cc4ccccc4[nH]3)[C@@H](OC(=O)c3cc4ccccc4[nH]3)[C@@H](OC)O[C@@H]2CO)cc1,0.448
3,C=C(CCCC)C(=O)CC[C@@H](OC(C)=O)c1ccc(CO)o1,-0.437
4,O=C1[C@H]2C=C(I)[C@H](C[C@@H]2OCCCCO)[C@@]12CO2,0.465
5,COCCCNC(=O)[C@@]1(Cc2ccccc2)N=C(c2ccc(OCCCO)cc2)O[C@H]1c1ccccc1CN=[N+]=[N-],0.944
6,CN(C)CCCCCCNC(=O)[C@@H]1C[C@@H]2C(=O)N3CCC[C@H]3C(=O)N2[C@@H]1c1ccc(O)cc1,-0.135
7,COc1ccc([C@H]2C[C@H]3C(Br)=C[C@@]2(CO)C(=O)[C@]32CO2)cc1,0.125
8,C=CCNC(=O)[C@@H]1[C@H]2C(=O)O[C@H](c3ccccc3)[C@H](c3ccccc3)N2[C@H](c2ccc(OCCO)cc2)[C@@]12C(=O)N(C(=O)OCCOC)c1ccc(C#CCNC(N)=O)cc12,0.613
9,CS(=O)(=O)CCOC(=O)C1=CC(CCCO)=CC(c2ccc(CN3CCCC3)cc2)N(Cc2cccc(OC(F)(F)F)c2)C=C1C(=O)OCCS(C)(=O)=O (stereo not given),0.366
10,COCCOC(=O)N1C(=O)[C@@]2(c3cc(C#CC4(O)CCCCCC4)ccc31)[C@H](C(=O)Nc1nc3ccccc3s1)[C@H]1C(=O)O[C@H](c3ccccc3)[C@H](c3ccccc3)N1[C@@H]2c1ccc(OCCO)cc1,-0.0405
